Hits are enriched below; roughly 6.2% of the tested compounds scored in any of these assays.
HCMV inh = qHTS Assay for inhibitors of the human cytomegalovirus (HCMV); HFF cells, HCMV-luciferase reporter, 72 h; hits give low values; activity change, negative = inhibition, % at 57.5 µM; hit rate 4.5% among 410,000; in the data active means activity change below about -60%; inconclusive means no clear call, values can overlap the other calls; inactive means above about -39%
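After 16 h attachment at 37C, HFF cells received test compound and HCMV-luciferase (1 PFU/cell); reporter luminescence read 72 h later, data normalized against buffer-only and known inhibitor Salinomycin.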
MARV entry inh = qHTS for inhibitors of binding or entry into cells for Marburg Virus | Marburg virus pseudotyped entry inhibition, cell reporter | Potency, µM (top dose mostly 37.8 µM), inactives show top-dose activity change, negative = inhibition, hits mostly inhibitors | hit rate 1.8% among 300,000; calls by dose curve; tested in HEK293 cells; further: potency means the concentration at half of the fitted maximal effect
LASV entry inh = qHTS for Inhibitors of binding or entry into cells for Lassa Virus | hit rate 1.2% among 300,000 | AID 540256, 2011 | Lassa virus pseudotype entry inhibition, cell reporter | Potency, µM (doses to about 37.9 µM), without a hit: at the highest dose activity change, negative = inhibition, usual class: inhibitors; calls by dose curve; tested in HEK293 cells; further: potency means the concentration at half of the fitted maximal effect; nearly all actives have a fitted effect of over 50% in size
FMDV inh = High Throughput Screening for Foot and Mouth Disease Virus Antivirals; FMDV antiviral cell-based qHTS; Potency, µM (top dose mostly 57.9 µM), for the others: at the highest dose activity change, negative = inhibition, most hits filed as inhibitors; hit rate 1.2% among 410,000; AID 1159524, 2015; calls by dose curve; tested in HEK293T cells; further: read-out not given here; potency means the concentration at half of the fitted maximal effect; nearly all actives have a fitted effect of over 45% in size
* = called active by the depositor; [ ] = remark or other dose. On the % scale 0 is the no-effect control and ±100 the full control effect.

How did O=C(Nc1cc(Cl)cc(Cl)c1)c1ccc(F)c(S(=O)(=O)NCc2ccccc2Cl)c1 do in these assays?
HCMV inh: -98.5*; LASV entry inh: -17.7%[46.1 µM]; FMDV inh: -5.1%

Results for CC(C)c1ccc(C2Sc3ccccc3NC3=C2C(=O)c2ccccc23)cc1 (stereo not given) ?
HCMV inh: -99.9*; MARV entry inh: inconclusive; LASV entry inh: 17.7%[46.1 µM]; FMDV inh: 7.94µM*

How did O=[N+]([O-])c1cccc(/C=N/Nc2nc(N3CCOCC3)nc(N3CCOCC3)n2)c1 do in these assays?
HCMV inh: -92.6*; MARV entry inh: inconclusive; LASV entry inh: -1.4%; FMDV inh: -21.3%

How did CCC1CCCCN1S(=O)(=O)c1cc(C(=O)Nc2ccc(C)c(F)c2)ccc1F (stereo not given) do in these assays?
HCMV inh: -90.5*; LASV entry inh: inconclusive; FMDV inh: inconclusive

How did COCCCNc1nc2cc(OC)c(OC)cc2c2nc(-c3ccccc3)nn12 do in these assays?
HCMV inh: 16.7; MARV entry inh: -1.1%[46.1 µM]; FMDV inh: -27.4%

How did CCOC(=O)C1(c2ccccc2)CCN(CCC(=O)Nc2ccccc2OC)CC1 do in these assays?
HCMV inh: -25.0; FMDV inh: -18.9%

Results for CCOc1ccc(S(=O)(=O)N2CCCCC2)cc1NC(=O)Cc1ccccc1 ?
HCMV inh: -37.6; FMDV inh: -24.6%

Results for C[C@@]1(CO)[C@H](O)CC[C@@]2(C)[C@H]1CC[C@H]1C[C@@H]3C[C@@]12CC[C@]3(O)CO ?
MARV entry inh: 0.517µM*; LASV entry inh: inconclusive; FMDV inh: -18.9%[97.4 µM]

What do the screens show for `Cc1c(C(=O)N2CCCCC2CCN2CCCC2=O)oc2c(F)cccc12` (stereo not given)?
HCMV inh: -63.3*; MARV entry inh: -1.2%; LASV entry inh: 2.1%; FMDV inh: -3.3%

How did CN(C)CCNC(=O)C(=O)c1c(-c2ccccc2)cc2ccccn12 do in these assays?
HCMV inh: -39.5; MARV entry inh: -4.5%[46.1 µM]; LASV entry inh: 3.5%; FMDV inh: -6.1%

Results for CCOC(=O)C1=CCN(S(=O)(=O)c2ccc(C)cc2)C1c1ccc(CC)cc1 (stereo not given) ?
HCMV inh: -96.8*; FMDV inh: -14.8%

How did CC[C@H]1CN2CCc3cc(OC)c(OC)cc3[C@H]2C[C@@H]1C[C@@H]1NCCc2cc(OC)c(OC)cc21 do in these assays?
MARV entry inh: 0.224µM*

Results for Cc1nnc2n(-c3ccccc3)c(=O)c3c4c(sc3n12)CC(C)CC4 (stereo not given) ?
HCMV inh: -21.5; MARV entry inh: -19.5%; LASV entry inh: -39.0%[14.3 µM]; FMDV inh: 4.0%

How did COc1ccc(Cl)cc1C(=O)OCC(=O)NC(=O)c1cccn1C do in these assays?
HCMV inh: -5.8; MARV entry inh: 0.3%; LASV entry inh: -2.2%; FMDV inh: 24.9%

What do the screens show for `Cc1sc(NC(=O)c2ccco2)c(C(c2ccc(F)cc2)N2CCN(C)CC2)c1C` (stereo not given)?
MARV entry inh: 6.31µM*; LASV entry inh: inconclusive; FMDV inh: -1.5%

How did O=C(CNC(=O)c1ccccc1)NCc1nc2ccccc2[nH]1 do in these assays?
HCMV inh: 6.6; MARV entry inh: 4.1%[46.1 µM]; LASV entry inh: -25.7%; FMDV inh: -18.4%

How did COc1ccccc1CC(=O)Nc1cccc(S(=O)(=O)N2CCOCC2)c1 do in these assays?
HCMV inh: 0.7; MARV entry inh: 8.6%; LASV entry inh: -7.9%; FMDV inh: -0.9%

What do the screens show for `CCOC(=O)N1CCN(Cc2nc3cc(NC(=O)CC(C)C)ccc3n2C(C)C)CC1`?
HCMV inh: -94.7*; MARV entry inh: inconclusive; LASV entry inh: -25.4%[46.1 µM]; FMDV inh: -17.2%

How did Cc1cccc(NC(=O)c2ccc(N(Cc3ccccc3)S(C)(=O)=O)cc2)c1 do in these assays?
HCMV inh: -66.0*; LASV entry inh: inconclusive; FMDV inh: 22.4µM*

What do the screens show for `Cc1cccc2sc(NC(=O)CN(C)S(=O)(=O)c3ccc(Br)s3)nc12`?
HCMV inh: -38.3; MARV entry inh: inconclusive; LASV entry inh: inconclusive; FMDV inh: inconclusive

Results for Cc1ccc(-n2c(-c3ccccc3)c[nH]c2=S)cc1 ?
HCMV inh: -74.0*; MARV entry inh: -1.6%[46.1 µM]; LASV entry inh: inconclusive; FMDV inh: inconclusive

How did COc1ccccc1C1CC(c2ccc(Br)cc2)=NN1C(=O)c1cccnc1 (stereo not given) do in these assays?
HCMV inh: 35.3; MARV entry inh: -27.5%; LASV entry inh: inconclusive; FMDV inh: 31.6µM*

How did C=C[C@]1(C)C=C2CCC3[C@](C)(CCC[C@@]3(C)C(=O)O)C2CC1 (stereo not given in full) do in these assays?
FMDV inh: -17.7%

How did Cc1ccc(C)c(S(=O)(=O)c2nnn3c2nc(Nc2ccc(C)c(C)c2)c2sccc23)c1 do in these assays?
HCMV inh: 2.9; LASV entry inh: -3.7%[46.1 µM]; FMDV inh: -5.1%

What do the screens show for `Cc1ccc(Cl)cc1Nc1nn2c(=O)c3ccc(C(=O)NCc4cccs4)cc3nc2s1`?
HCMV inh: -98.3*; LASV entry inh: -27.3%[46.1 µM]; FMDV inh: inconclusive

What do the screens show for `CCOC(=O)c1ccc(-c2ccc3c(=O)c4ccccc4n(C)c3c2)cc1F`?
HCMV inh: -69.3*; FMDV inh: 8.7%

How did Cc1nnc(N2CCC(C(=O)N3CCCCCC3)CC2)c2nn(-c3ccc(Cl)cc3)c(C)c12 do in these assays?
HCMV inh: 0.0; FMDV inh: -14.0%

Results for C=C(C)c1cccc(C(C)(C)NC(=O)Nc2ccc(C(N)=O)cc2)c1 ?
HCMV inh: -67.4*; MARV entry inh: inconclusive; LASV entry inh: 0.0%[46.1 µM]; FMDV inh: inconclusive

What do the screens show for `Cc1ccccc1C(=O)N1CCN(c2ccc(NC(=O)c3cccc(OC(C)C)c3)cc2)CC1`?
HCMV inh: -3.2; MARV entry inh: 11.0%; LASV entry inh: -2.3%; FMDV inh: 15.8µM*

Results for Cc1ccc(NC(=O)CNC(=O)c2cccs2)nc1 ?
HCMV inh: 50.5; MARV entry inh: -11.3%; LASV entry inh: 32.2%[46.1 µM]; FMDV inh: 33.2%

What do the screens show for `CC(NCC(=O)Nc1ccccc1C(=O)NC1CC1)c1ccc(Cl)cc1` (stereo not given)?
HCMV inh: -12.0; FMDV inh: 20µM*

What do the screens show for `O=S(=O)(NCCc1ccccc1)c1cccc2cccnc12`?
HCMV inh: -34.6; MARV entry inh: 4.9%; LASV entry inh: -3.2%; FMDV inh: 50.4%

Results for COc1ccccc1C(=O)Nc1ccc2nc(SCC(=O)N(C)C)sc2c1 ?
HCMV inh: 13.1; MARV entry inh: -0.5%; LASV entry inh: -6.9%; FMDV inh: -25.0%

Results for Cc1ccc2nc(NC(=O)CCCc3nc4ccccc4s3)sc2c1 ?
HCMV inh: 26.1; MARV entry inh: inconclusive; LASV entry inh: inconclusive; FMDV inh: 15.3%

Results for Cc1cc(C(=O)COC(=O)c2n[nH]c3ccccc23)c(C)n1CC1CCCO1 (stereo not given) ?
HCMV inh: 7.4; MARV entry inh: 7.08µM*; LASV entry inh: inconclusive; FMDV inh: inconclusive

Results for Cc1ccccc1NC(=O)Cn1c(=O)n(Cc2ccc3c(c2)OCO3)c(=O)c2ccc(C(=O)NC3CCCCC3)cc21 ?
HCMV inh: -4.6; MARV entry inh: inconclusive; LASV entry inh: 5.7%[46.1 µM]; FMDV inh: -11.8%

How did O=C(NNc1ccccn1)C(c1ccccc1)c1ccccc1 do in these assays?
HCMV inh: -17.4; MARV entry inh: inconclusive; LASV entry inh: -16.9%; FMDV inh: -9.5%
